Records with an inconclusive call do not appear. Where a call stands in place of a potency, no number is given. Some structures have more than one record in an assay (separate samples or runs), and their calls can disagree. Activity calls are given as the source filed them. Calls come from the whole dose curve; as a rule, active = well fitted curve in the direction sought with a large enough effect; inconclusive = small, poorly fitted or top-dose-only effect, or another doubt; inactive = no such curve, though single readings can be large; an effect the other way counts as inactive or inconclusive.
Tests used:
[1] = Viability qHTS for spleen associated tyrosine kinase inhibitor (SYKi) drug resistant MV4-11 cells (AID 1963824); note: nearly all actives have a fitted effect of over 35% in size; note: potency is the fitted concentration of half-maximal effect
How it was run: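 SYK inhibitor-resistant MV4-11 AML cells, 500 per well, added to predispensed compounds and incubated 72 hr at 37 C, 5% CO2. Viability measured by CellTiter-Glo luminescence after 10 min at room temperature.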

[2] = Quantitative highthroughput screen to assess conditional lethalithy of NOMO1 cells grown in RPMI1640 with untreated serum (RPMI+s) (AID 1963876); note: nearly all actives have a fitted effect of over 35% in size
How it was run: (§1)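 Each medium arm—HPLM with 10% dialyzed FBS, or RPMI1640 with 5 mM glucose and 10% untreated or dialyzed FBS—was screened against an 11-point, 3-fold compound titration for 48 h at 37 °C, with CellTiter-Glo luminescence as endpoint.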

[3] = Quantitative highthroughput screen to assess conditional lethalithy of P12 Ichikawa cells grown in Human Plasma-Like Medium with dialyzed fetal bovine serum (HPLM+ds) (AID 1963879); details: Potency: viability; note: series mostly up to about 46 µM; nearly all actives have a fitted effect of over 35% in size
How it was run: as §1

[4] = Quantitative highthroughput screen to assess conditional lethalithy of P12 Ichikawa cells grown in RPMI1640 with dialyzed fetal bovine serum (RPMI+ds) (AID 1963880); details: Potency: P12-Ichikawa viability; note: nearly all actives have a fitted effect of over 35% in size
How it was run: as §1

[5] = Quantitative highthroughput screen to assess conditional lethalithy of P12 Ichikawa cells grown in RPMI1640 with untreated serum (RPMI+s) (AID 1963881); details: Potency: viability
How it was run: as §1

[6] = Quantitative highthroughput screen to assess conditional lethalithy of SEM cells grown in Human Plasma-Like Medium with dialyzed fetal bovine serum (HPLM+ds) (AID 1963882)
How it was run: as §1

[7] = Quantitative highthroughput screen to assess conditional lethalithy of SEM cells grown in RPMI1640 with unreated serum (RPMI+s) (AID 1963883); note: nearly all actives have a fitted effect of over 35% in size
How it was run: as §1

[8] = Cellular viability qHTS for adrenocortical cancer (ACC) cell line SW-13 (AID 1963989); details: SW-13 ACC cells viability, CellTiter-Glo, 48 h; activity (max response): stronger effect = lower value;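 note: cells grown in serum-free medium with ITS supplement; nearly all actives have a fitted effect of over 65% in size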
How it was run: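 IC50 and maximal-response values come from four-parameter logistic fits of titration data. SW-13 cells in serum-free medium received compounds (up to 46 uM final) for 48 h before CellTiter-Glo luminescence.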

[9] = Cellular viability qHTS for adrenocortical cancer (ACC) cell line NCI-H295R (AID 1963990); note: nearly all actives have a fitted effect of over 60% in size; note: potency is the fitted concentration of half-maximal effect
How it was run: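 Adrenocortical carcinoma cells, suspended at 300 000 cells/mL in serum-free DMEM plus ITS, rested overnight before pin transfer of compound. After two days' incubation, ATP-dependent luminescence was recorded and curve-fitted.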

[10] = Quantitative highthroughput screen to assess conditional lethalithy of NOMO1 cells grown in RPMI1640 with dialyzed fetal bovine serum (RPMI+ds) (AID 1963877); note: series mostly up to about 46 µM; nearly all actives have a fitted effect of over 30% in size
How it was run: as §1

## CNc1ccc2oc(C[C@H]3O[C@@]4(CC[C@H]3C)O[C@H](C(C)C(=O)c3ccc[nH]3)[C@H](C)C[C@H]4C)nc2c1C(=O)O (some centres not stated)
[1]
  Potency: 4.61 µM (active)

## CC(=O)O[C@H]1C(=O)[C@]2(C)C(O)C[C@H]3OC[C@@]3(OC(C)=O)[C@H]2[C@H](OC(=O)c2ccccc2)[C@]2(O)C[C@H](O)C(C)=C1C2(C)C (some centres not stated)
[1]
  Potency: 6.85 µM (active)

## O=c1[nH]c2ccccc2n1CCCN1CCC(n2c(=O)[nH]c3cc(Cl)ccc32)CC1
[1]
  Potency: 18.6 µM (active)
[2]
  Potency: inactive
[3]
  Potency: inactive
[4]
  Potency: inactive
[5]
  Potency: inactive
[6]
  Potency: inactive
[7]
  Potency: inactive
[8]
  activity (max response): -19.5% (inactive)
[9]
  Potency: 16.4 µM (active) and inactive

## CCC(C)C1NC(=O)C2CCCN2C(=O)C(CC(C)C)OC(=O)CCNC(=O)C(C)N(C)C(=O)C(C(C)C)N(C)C1=O (configuration not stated)
[1]
  Potency: 5.44 µM (active)

## CCOC(=O)C1(CCc2ccccc2)CCN(Cc2ccc(NC(C)=O)cc2)CC1
[1]
  Potency: 23.1 µM (active)

## CC1=CC2(O)/C=C/C(C)(O)C(O)C(O)/C=C/C(=O)OC23C(=O)NC(CC(C)C)C3C1C (configuration not stated)
[1]
  Potency: inactive

## C#CC1(O)CCC2C3CCC4=CC(=O)CCC4(C)C3CCC21C (configuration not stated)
[1]
  Potency: 11.8 µM (active)
[2]
  Potency: inactive
[10]
  Potency: inactive
[4]
  Potency: inactive
[6]
  Potency: inactive
[7]
  Potency: inactive
[8]
  activity (max response): 9.7% (inactive)
[9]
  Potency: inactive

Source: PubChem BioAssay (NCATS)
